Shiga inhibitor: Shiga toxin inhibition; Vero cells, Shiga toxin protein synthesis inhibition reporter; inhibition, % at 38.7 µM; 9.2% of 290,000 active; AID 2315; in the data active = inhibition mostly above about 28%, no sharp cut-off; inactive = mostly below about 43%; note: 0% is about no effect
Tb PYK inh: inhibitors of Trypanosoma brucei pyruvate kinase. Potency, µM (series often up to 76.8 µM), without a hit: at the highest dose activity, negative = inhibition, most hits filed as inhibitors. Q57TT1. AID 624173. 0.12% of 410,000 active. TbPYK enzyme, Kinase-Glo Plus ATP luminescence, 45 min; note: potency is the fitted concentration of half-maximal effect; % is set by controls: 0 for no effect and ±100 for the full control effect; nearly all actives have a fitted effect of over 50% in size
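Assay buffer: 50 mM TEA pH 7.2, 100 mM KCl, 10 mM MgCl2, 0.05% BSA, 0.01% Tween-20. Pyruvate kinase from T. brucei plus substrate met compound, then ADP (130 uM final). Luminescence was read post 45 min RT.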
CHX counter: affects cycloheximide protein synthesis inhibition readout, counter-screen; cell reporter, cycloheximide protein synthesis inhibition counterscreen; 12% of 300,000 active; max response, %; in the data active = max response mostly above about 13%, no sharp cut-off; inactive = mostly below about 14%; note: read at 38.3 µM for the half of the compounds with a filed dose; 0% is about no effect
RE007 growth inh: less growth of the S. pombe RE007 Vpr strain; S. pombe RE007 Vpr strain, BacTiter-Glo ATP luminescence, 24 h; Potency, µM (titrated, usually from 92.2 µM), for inactives: at the highest dose activity change, negative = less growth, actives largely listed as inhibitors; 0.21% of 360,000 active; AID 651644; active = well fitted falling curve with a large enough effect; inconclusive = small, poorly fitted or top-dose-only effect; inactive = no such curve, though single readings can be large or run the other way; note: potency is the fitted concentration of half-maximal effect; % is set by controls: 0 for no effect and ±100 for the full control effect; nearly all actives have a fitted effect of over 50% in size
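Fission yeast RE007 carrying one integrated HIV-1 vpr copy, seeded at OD 0.01 in PMG+AL medium with 23 nL pinned compound. Grown 24 h at 30 degrees; viability read by BacTiter-Glo luminescence after 5 min.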
LmPK inh: LmPK (Leishmania mexicana) enzyme inhibition | AID 1721 | purified LmPK, Kinase-Glo ATP luminescence, 1 h | 0.37% of 290,000 active | Potency, µM (titrated, usually from 57.5 µM), without a hit: at the top dose activity change, negative = inhibition, most hits filed as inhibitors; note: potency is the fitted concentration of half-maximal effect; % is set by controls: 0 for no effect and ±100 for the full control effect
Target sequence (Q27686 whole entry, looked up): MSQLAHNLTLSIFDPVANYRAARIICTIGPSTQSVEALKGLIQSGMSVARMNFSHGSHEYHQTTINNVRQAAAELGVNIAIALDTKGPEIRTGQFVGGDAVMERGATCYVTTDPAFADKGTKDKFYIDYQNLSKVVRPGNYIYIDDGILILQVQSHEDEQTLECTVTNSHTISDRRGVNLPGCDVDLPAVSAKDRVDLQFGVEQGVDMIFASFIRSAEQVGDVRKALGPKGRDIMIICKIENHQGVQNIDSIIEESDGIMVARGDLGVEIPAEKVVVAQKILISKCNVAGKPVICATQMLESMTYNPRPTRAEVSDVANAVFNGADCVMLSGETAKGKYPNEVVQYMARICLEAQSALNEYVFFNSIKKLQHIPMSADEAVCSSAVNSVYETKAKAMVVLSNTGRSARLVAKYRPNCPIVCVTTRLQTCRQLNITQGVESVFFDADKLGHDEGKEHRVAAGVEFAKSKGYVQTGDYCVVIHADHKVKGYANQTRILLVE
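qHTS format; LmPK 0.1 nM; substrates PEP 0.5 mM and ADP 0.1 mM. One-hour room-temperature incubation, then coupled luciferase luminescence; 0.5 nM enzyme wells mark activation.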
Giardia FBPA inh: Giardia lamblia aldolase inhibition | A8B2U2 | purified Giardia FBPA | Potency, µM (titrated, usually from 59.6 µM), inactives show top-dose activity, negative = inhibition, hits mostly inhibitors | 0.71% of 290,000 active | AID 2451; note: potency is the fitted concentration of half-maximal effect; % is set by controls: 0 for no effect and ±100 for the full control effect; nearly all actives have a fitted effect of over 55% in size
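Giardia FBPA (40 nM reagent) was preincubated 10 min at RT with compound (up to 57.5 uM final), then substrate plus GAPDH/TPI/NAD/arsenate coupling system with diaphorase/resazurin was added; resorufin fluorescence (525/598 nm) was read after 20 min.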
Starred values were filed as active, the others as inactive; ? = inconclusive; . = no result shown; + = active, no number; [ ] = another dose, or the depositor's remark. The sample as a whole holds a higher share of hits than the screen did. Unless noted, calls come from the whole dose curve; as a rule, active = well fitted curve in the direction sought with a large enough effect; inconclusive = small, poorly fitted or top-dose-only effect, or another doubt; inactive = no such curve, though single readings can be large; an effect the other way counts as inactive or inconclusive.

SMILES	Shiga inhibitor	Tb PYK inh	CHX counter	RE007 growth inh	LmPK inh	Giardia FBPA inh
Cc1ccc(-n2ncc3c2CC(C)(C)CC3NC(=O)c2ccccn2)cc1 (stereo unspecified)	-2	-1%	21*	13%	2%	8%
O=C(O)c1ccccc1C=NNc1ccccn1	.	-4%	.	-1%	.	.
COc1ccc(NC(=O)c2ccc(COc3ccccc3)o2)cc1	24	-25%	21*	-13%	1%	1%
Cc1ccccc1N1CCN(C2=NC(=O)/C(=C\c3cccs3)S2)CC1	104*	3%	78*	10%	0%	-9%
CCOC(=O)c1sc(N/N=C/c2cccc(C)c2)nc1C	16	0%	16	-17%	-3%	-1%
O=C(O)c1ccccc1C(=O)Nc1ccc(Oc2cccc3ccccc23)cc1	-26	-1%	-12	29%	0%	13%
N#C/C(=C/c1cccs1)c1ccccn1	73*	3%	35*	-22%	-21%	0%
O=C(O)COc1ccc2c(c1)O/C(=C\c1cccs1)C2=O	5	-3%	-1	-11%	-14%	14%
O=C(NCCN1CCOCC1)c1ccc(F)cc1	15	-17%	6	8%	-1%	3%
C=CCOc1ccc(/C=N/NC(=O)CN2CCCCC2)cc1OC	-8	0%	1	-15%	-10%	1%
COc1ccc(C)cc1NC(=O)c1ccc(=O)n(Cc2ccccc2)c1	.	1%	.	.	.	.
COc1ccc(-c2nc(N)n(C(=O)c3ccco3)n2)cc1	3	-4%	12	12%	-6%	1%
COc1ccc(/C=C2/SC(=S)N(Cc3ccccc3)C2=O)cc1O	120*	2%	13	-7%	-3%	-2%
Cc1ccc(CNC(=O)Cn2nnc(C(=O)Nc3cccc(C)c3C)c2N)cc1	-8	0%	-1	-4%	2%	.
COc1ccc(OCC(=O)N/N=C2\CCc3ccccc32)cc1	13	-1%	1	-4%	4%	0%
O=c1[nH]n(Cc2ccccc2)c(=O)c2ccccc12	4	0%	26*	5%	-6%	3%
O=C1CNC(=O)/C(=C\c2ccc(F)cc2)N1	-5	-1%	-3	1%	2%	1%
CCC(C)NC(=O)c1ccc2c(c1)S(=O)(=O)c1ccccc1C2=O (stereo unspecified)	14*	-8%	32*	-8%	-14%	.
CN(/N=C/c1ccc(Cl)cc1Cl)c1ncc(Cl)cc1C(F)(F)F	-11	-7%	1	23%	1%	-7%
Cc1cc(C)nc(N/N=C/c2cc(Br)ccc2O)n1	39	5%	28*	?	1%	-25%
Cc1ccccc1-n1c(-c2cccnc2)n[nH]c1=S	-11	?	-2	4%	11µM*	?
O=C(CN1C(=O)CCC1=O)Nc1nc(-c2cccs2)cs1	14	-14%	1	2%	6%	-2%
CC(C)C[C@H](NC(=O)[C@H](CO)NC(=O)[C@@H]1CCCN1C(=O)[C@H](Cc1ccc(O)cc1)NC(=O)[C@H](CC(C)C)NC(=O)[C@H](CC(C)C)NC(=O)[C@@H]1CCCN1C(=O)[C@@H](NC(=O)[C@H](CO)NC(=O)[C@H](CO)NC(=O)[C@H](CO)NC(=O)[C@H](CO)NC(=O)[C@@H]1CCCN1C(=O)[C@@H](NC(=O)[C@@H](N)CO)C(C)C)[C@@H](C)O)C(=O)N[C@@H](C)C(=O)N[C@@H](CC(C)C)C(=O)N1CCC[C@H]1C(=O)N[C@@H](C)C(=O)N1CCC[C@H]1C(=O)O	4	.	-3	.	.	-5%
CCOc1ccc2c(c1)C(c1cccs1)=NNC(c1cccnc1)=N2	0	-2%	10	-8%	-2%	-28%
CC[n+]1ccccc1/C=C/c1ccc(N(C)C)cc1	-10	2%	-1	-23%	3%	0%
SMILES	Shiga inhibitor	Tb PYK inh	CHX counter	RE007 growth inh	LmPK inh	Giardia FBPA inh
Fc1cccc(Cl)c1Cn1ncc2ccccc21	31*	6%	28*	4%	-6%	-1%
Cc1ccc(C)c(S(=O)(=O)NC(C)C(=O)Nc2ccc(-c3nc4ccccc4s3)cc2)c1 (stereo unspecified)	83*	-1%	53*	11%	-1%	5%
O=C(Nc1ccc(O)cc1)c1cccc(Oc2ccc([N+](=O)[O-])cc2)c1	15	-3%	2	15%	9%	4%
Clc1ccc(-c2cn3cccnc3n2)cc1Cl	61	3%	26*	-9%	-1%	-5%
Cc1ccc(N(C(=O)COc2ccccc2C)S(=O)(=O)c2ccc(Cl)cc2)cc1	.	-3%	.	.	.	.
Cc1ccc(C(=O)Nc2ccc3c(c2)nc(CCNC(=O)c2ccco2)n3C)cc1	44*	-3%	32*	-11%	1%	10%
COc1ccc(S(=O)(=O)N(CC(=O)N2CCC(C)CC2)c2ccc(C)cc2)cc1	.	-18%	.	.	.	.
O=C(Nc1ccc(Cl)cc1)c1cc(-c2cccs2)on1	-3	1%	8.3*	-2%	1%	.
O=C(Nc1ccc(CN2CCOCC2)cc1)c1cccc(F)c1	81*	1%	52*	-13%	-9%	0%
CC(C)CCNC(=O)c1ccc2nc[nH]c2c1	52	2%	24*	-8%	3%	0%
CN1CCCN(C(=O)/C=C/c2ccc(Cl)cc2Cl)CC1	28	-2%	25*	-8%	2%	-6%
COc1ccc(CNC(=O)c2cnn(-c3ccccc3)c2-n2cccc2)cc1OC	.	0%	.	.	.	.
O=C(CCC(=O)N1CCN(c2ccccc2F)CC1)c1ccc(F)cc1	22	2%	15*	6%	3%	2%
NCC1O[C@@H](OC2C(N)C[C@H](N)[C@@H](O[C@H]3OC(CO)C(O)C(N)C3O)C2O)C(N)C(O)C1O (stereo partly specified)	.	5%	.	.	.	2%
CCOC(=O)c1csc(NC(=O)CCSc2ccccc2)n1	16	3%	7	-5%	13%	-3%
O=C(COC(=O)c1ccccc1Cc1ccccc1)Nc1ccc(SC(F)F)cc1	129*	7%	54*	5%	2%	-5%
CN(N=Nc1cccc([N+](=O)[O-])c1)c1cccc([N+](=O)[O-])c1	109*	3%	33*	3%	-2%	0%
CNC(=O)c1csc(-c2ccc(Cl)cc2)n1	47*	-2%	38*	-16%	-7%	4%
COc1ccc(C(=O)c2ccsc2N)cc1	51*	-7%	28*	-12%	-1%	1%
